# Results filed as inconclusive are left out. A call without a number means that no potency is given here. Active and inactive are the calls of the source. The call rests on the fitted dose curve.
# Experiment: qHTS assay for small molecule agonists of the p53 signaling pathway (AID 651631); further: nearly all actives have a fitted effect of over 15% in size
# Conditions: HCT-116 p53RE-bla reporter, beta-lactamase FRET ratio, 16 h; series mostly up to 73.3 µM
# Procedure, shortened: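 Readout was fluorescence from the LiveBLAzer FRET substrate, applied for 2 h at room temperature after 16 h compound exposure at 37 °C. Cells were the p53RE-bla HCT-116 line, with beta-lactamase driven by p53 response elements.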
# Potency means the concentration at half of the fitted maximal effect.
row,Compound,Potency
1,CCc1ccc(C)cc1,inactive
2,Cc1ccc(Cl)cc1N,inactive
3,Cc1ccc(NC(=O)N(C)C)cc1NC(=O)N(C)C,inactive
4,CC(C)(C)S,inactive
5,O=P(O)(O)Oc1ccccc1,inactive
6,COc1ccc(-c2cc(C(F)F)nn2-c2ccc(S(N)(=O)=O)cc2)cc1F,inactive
7,CCO[Si](C)(CCCOCC1CO1)OCC (configuration not stated),inactive
8,CNS(=O)(=O)c1cc(C(=O)N2CCC(CCN3C4CCC3CC(n3c(C)nc5ccccc53)C4)(c3cccc(F)c3)CC2)c(Cl)cc1F (configuration not stated),inactive
9,Cc1c[nH]c2ccccc12,inactive
10,O=C1OC[C@H](Cc2cccc(O)c2)[C@H]1Cc1cccc(O)c1,inactive
11,Nc1nc(-c2ccc([N+](=O)[O-])cc2)cs1,inactive
12,COC(OC)OC,inactive
13,CC(C)COC(=O)COc1cc(Cl)c(Cl)cc1Cl,inactive
14,Cc1ccc(N(CCO)CCO)cc1,inactive
15,Nc1nc2ccc(OC(F)(F)F)cc2s1,7.5 µM (active)
16,C[C@@H]1C[C@H]2[C@@H]3CCC4=CC(=O)C=C[C@]4(C)[C@@]3(F)[C@@H](O)C[C@]2(C)[C@@]1(O)C(=O)COP(=O)(O)O,inactive
17,COC(=O)c1sccc1S(N)(=O)=O,inactive
18,COC(=O)CC(C(C)=O)C(=O)OC (configuration not stated),inactive
19,Cc1c(C2(c3cc(Br)c(O)c(Br)c3C)OS(=O)(=O)c3ccccc32)cc(Br)c(O)c1Br,inactive

row,Compound,Potency
1,SCCc1cnccn1,61.1 µM (active)
2,CN(C)CC/C=C1\c2ccccc2Sc2ccc(Cl)cc21,15 µM (active)
3,CC(=O)OCC(C)C,inactive
4,O=[N+]([O-])C1(Br)COCOC1,inactive
5,CSSc1ccoc1C,inactive
6,CCOC(=O)C(C)O (configuration not stated),inactive
7,O=C(O)CCC(=O)c1ccc(-c2ccccc2)cc1,inactive
8,CNc1c2c(nn1C)CCCC2,inactive
9,CCN(Cc1cccc(S(=O)(=O)O)c1)c1ccc(C(=C2C=CC(=[N+](CC)Cc3cccc(S(=O)(=O)O)c3)C=C2)c2ccccc2S(=O)(=O)[O-])cc1,inactive
10,Nc1ccn([C@H]2CS[C@@H](CO)O2)c(=O)n1,inactive
11,C=CC(=O)O,inactive
12,CN=C(N)NC(=O)Nc1c(C)cccc1C,inactive
13,Cc1ccc2nc(N)[nH]c(=O)c2c1Sc1ccncc1,2.66 µM (active)
14,CCCCCCCC(=O)OCCCCCC,inactive
15,C[C@@H]1[C@H](O)[C@@H](C)/C=C/C=C\C=C\C=C\C=C\C=C\C=C\[C@H](O[C@@H]2O[C@H](C)[C@@H](O)[C@H](N)[C@@H]2O)C[C@@H]2O[C@](O)(C[C@@H](O)C[C@@H](O)[C@H](O)CC[C@@H](O)C[C@@H](O)CC(=O)O[C@H]1C)C[C@H](O)[C@H]2C(=O)O (stereo in doubt),inactive
16,COc1ccc(-n2nc(C(F)F)cc2-c2ccc(S(C)=O)cc2)cc1 (configuration not stated),inactive
17,CCN(CC)CCOC(=O)C(c1ccccc1)c1ccccc1,inactive
18,O=c1[nH]c2cc(C(F)(F)F)c(N3CCOCC3)cc2n(CP(=O)(O)O)c1=O,inactive

# Source: PubChem BioAssay (Tox21)
